Measured values reported in PubChem BioAssay (NCATS).
Records with an inconclusive call do not appear. The source made the active and inactive calls. Calls come from the whole dose curve; as a rule, active = well fitted curve in the direction sought with a large enough effect; inconclusive = small, poorly fitted or top-dose-only effect, or another doubt; inactive = no such curve, though single readings can be large; an effect the other way counts as inactive or inconclusive. Where a SMILES comes first, the peptide text is derived from it. Bridges are numbered along the chain shown (N, C = ends). [ ]: non-standard residue; d: D form. NMeY = CN[CH](Cc1ccc(O)cc1)C(=O)O

Tests used:
NIH3T3 = test: qHTS assay to identify novel small-molecules to repurpose for Merkel cell carcinoma treatment (AID 1296009); details: MCC and control cell lines, CellTiter-Glo viability, 72 h; at 44.8 µM (top of the series) unless noted; note: nearly all actives have a fitted effect of over 60% in size
How it was run: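 qHTS format: cells treated with library compounds in DMSO across 8 (NPC) or 11 (MIPE) concentrations. Readout after 72 hr at 37 degree celsius was CellTiter-Glo luminescence.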

C33A = test: Primary qHTS to identify gynecologic anti-cancer compounds using libraries of approved drugs and bioactive compounds (AID 1345084); details: Gynecologic cancer cell panel viability, ATPlite luminescence, 48 h; series mostly up to 57.5 µM; note: nearly all actives have a fitted effect of over 55% in size
How it was run: (§1)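 Five-concentration response, 48 h; readout is ATP-driven luciferase luminescence.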

CAOV3 = test: as above; details: Gynecologic cancer cell panel viability, ATPlite luminescence, 48 h; series mostly up to 57.5 µM
How it was run: as §1

CASKI = test: as above; details: Gynecologic cancer cell panel viability, ATPlite luminescence, 48 h; series mostly up to 57.5 µM
How it was run: as §1

Es-2 = test: as above; details: Gynecologic cancer cell panel viability, ATPlite luminescence, 48 h; series mostly up to 57.5 µM
How it was run: as §1

HeLa = test: as above; details: Gynecologic cancer cell panel viability, ATPlite luminescence, 48 h; series mostly up to 57.5 µM
How it was run: as §1

Hek293T = test: as above; details: Gynecologic cancer cell panel viability, ATPlite luminescence, 48 h, control line for the selectivity index; series mostly up to 57.5 µM
How it was run: as §1

JEG-3 = test: as above; details: Gynecologic cancer cell panel viability, ATPlite luminescence, 48 h; series mostly up to 57.5 µM
How it was run: as §1

OV90 = test: as above; details: Gynecologic cancer cell panel viability, ATPlite luminescence, 48 h; series mostly up to 57.5 µM
How it was run: as §1

PA-1 = test: as above; details: Gynecologic cancer cell panel viability, ATPlite luminescence, 48 h; series mostly up to 57.5 µM
How it was run: as §1

SKOV3 = test: as above; details: Gynecologic cancer cell panel viability, ATPlite luminescence, 48 h; series mostly up to 57.5 µM
How it was run: as §1

Tov-21-G = test: as above; details: Gynecologic cancer cell panel viability, ATPlite luminescence, 48 h; series mostly up to 57.5 µM
How it was run: as §1

Tov112D = test: as above; details: Gynecologic cancer cell panel viability, ATPlite luminescence, 48 h; series mostly up to 57.5 µM
How it was run: as §1

Measured: Potency

c1cc(OCCCN2CCCCC2)ccc1CN1CCCCC1
inactive: all assays above

C[C@H](C(=O)NC1CCCC1)N(C(=O)Cn1nnc(-c2ccc3c(c2)OCO3)n1)C1CCCCC1
inactive: all assays above

C[C@H](NC(c1cccc2[nH]c(=O)c(=O)[nH]c12)P(=O)(O)O)c1ccc(Br)cc1 (stereo partly specified)
inactive: all assays above

COc1ccc(C2(O)c3ccccc3NC(=O)C2O)cc1 (stereo unspecified)
inactive: all assays above

COc1cc(O)c2c(c1)C1=C[C@H](O)[C@@H](O)C[C@]1(C)OC2=O
inactive: all assays above

CCCC(=O)O[C@@H]1[C@@H]2[C@@H](OC(C)=O)[C@]3(C)C(=O)[C@H]4[C@@H](OC(C)=O)C(C)(C)C[C@H]4[C@]3(C)C(=O)[C@@]2(OC(C)=O)C[C@@H]1C
inactive: NIH3T3 inactive [at 17.4 µM] | C33A | CAOV3 | CASKI | Es-2 | HeLa | Hek293T | JEG-3 | OV90 | PA-1 | SKOV3 | Tov-21-G | Tov112D

CCC(C)C1NC(=O)C2CCCN2C(=O)C(NC(C)=O)C(C)OC(=O)C(Cc2ccc(OC)cc2)N(C)C(=O)C2CCCN2C(=O)C(C(C)C)NC1=O (stereo unspecified) (Ac-TPIVP[NMeY](Me); ester 1-C; configuration not given here)
inactive: NIH3T3 inactive [at 17.4 µM] | C33A | CAOV3 | CASKI | Es-2 | HeLa | Hek293T | JEG-3 | OV90 | PA-1 | SKOV3 | Tov-21-G | Tov112D
